From PubChem BioAssay (Tox21) come the findings set out here.

Each structure is given as a SMILES string. Unmarked numbers belong to inactive results. Records with an inconclusive call do not appear. Calls of active or inactive are those of the source. Unless noted, calls come from the whole dose curve; as a rule, active = well fitted curve in the direction sought with a large enough effect in the repeat runs; inconclusive = weak or mixed curves; inactive = no such curve, though single readings can be large; an effect the other way counts as inactive or inconclusive.

Assay [1] deals with Retinoic acid receptor RXR-alpha (Homo sapiens) (UniProt P19793). The assay can be described thus: qHTS assay to identify small molecule agonists of the RXR signaling pathway (AID 1159527; calls by dose curve; note: % is set by controls: 0 for no effect and ±100 for the full control effect; nearly all actives have a fitted effect of over 35% in size). Summed up: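 qHTS of the Tox21 10K library in GeneBLAzer RXR-alpha HEK 293T cells carrying a beta-lactamase reporter […]; 16 hr treatment, 9-cis retinoic acid as agonist control, FRET read-out.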
Sequence of Retinoic acid receptor RXR-alpha (Homo sapiens) (P19793 whole entry, looked up): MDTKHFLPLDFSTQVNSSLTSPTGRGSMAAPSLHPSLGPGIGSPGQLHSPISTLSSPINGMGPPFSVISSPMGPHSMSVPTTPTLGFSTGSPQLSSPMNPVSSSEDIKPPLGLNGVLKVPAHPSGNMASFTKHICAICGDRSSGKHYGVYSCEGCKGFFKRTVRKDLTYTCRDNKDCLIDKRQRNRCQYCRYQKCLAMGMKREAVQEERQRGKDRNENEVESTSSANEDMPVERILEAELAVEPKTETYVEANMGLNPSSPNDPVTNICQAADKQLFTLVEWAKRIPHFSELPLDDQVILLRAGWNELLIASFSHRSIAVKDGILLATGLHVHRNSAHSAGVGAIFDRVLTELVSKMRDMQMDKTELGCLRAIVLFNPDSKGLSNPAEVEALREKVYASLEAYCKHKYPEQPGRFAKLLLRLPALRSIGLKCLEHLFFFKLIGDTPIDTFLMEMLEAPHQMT

In assay [2] the target is Nuclear receptor subfamily 1 group I member 3 (Homo sapiens) (UniProt Q14994). The assay is described as follows: qHTS assay to identify small molecule antagonists of the constitutive androstane receptor (CAR) signaling pathway (AID 1224838). For activity, negative = inhibition: % is set by controls: 0 for no effect and ±100 for the full control effect.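 Note: HepG2 cells stably expressing hCAR with CYP2B6 luciferase reporter stimulated by CITCO; nearly all actives have a fitted effect of over 40% in size.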 Note: potency is the fitted concentration of half-maximal effect. The essentials:
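Antagonist mode used CITCO at a final 50 nM to activate CAR in human hepatoma HepG2 cells carrying stable hCAR and a 2.2 kb CYP2B6 promoter-luciferase construct. Compounds were tested at 15 concentrations over 24 h, with luminescence as the end point.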

The nature of assay [3]: qHTS RealTime-Glo MT Cell Viability Assay in HepG2 cells - 40 hour (AID 1224870). For activity change, negative = cytotoxic: % is set by controls: 0 for no effect and ±100 for the full control effect. Note: nearly all actives have a fitted effect of over 50% in size. Note: potency is the fitted concentration of half-maximal effect. Summed up:
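HepG2 cells (600/well) mixed with RealTime-Glo MT reagent, settled 5 h at 37 C/5% CO2 before compound addition. Nonlytic NanoLuc luminescence from viable-cell prosubstrate reduction read repeatedly during 40 h treatment at 37 C.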

The nature of assay [4]: A CellTox Green Cytotoxicity Assay to monitor cytotoxicity in HepG2 cells - 16 hour (AID 1224876). Note: nearly all actives have a fitted effect of over 45% in size. Note: potency is the fitted concentration of half-maximal effect. Summed up: (§1)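 Cells and non-lytic dye reagent are dispensed together (600 HepG2 cells/well) and incubated 5 h before DMSO compound transfer. Kinetic fluorescence is then recorded in the same wells during 40 h at 37 C.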
Assay [5] is described as follows: qHTS RealTime-Glo MT Cell Viability Assay in HepG2 cells - 32 hour (AID 1224877). Note: nearly all actives have a fitted effect of over 55% in size. Note: potency is the fitted concentration of half-maximal effect. The essentials: (§2)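 Viability was tracked continuously by NanoLuc luminescence from prosubstrate reduced by living HepG2 cells, at successive time points over 40 h of compound exposure. Cells with reagent were preincubated 5 h at 37 °C before compound addition.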
The nature of assay [6]: qHTS RealTime-Glo MT Cell Viability Assay in HEK293 cells - 0 hour (AID 1224880). Note: top concentration of the series differs between compounds; % is set by controls: 0 for no effect and ±100 for the full control effect; nearly all actives have a fitted effect of over 45% in size. Summed up:
(§3)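 Real-time viability in HEK293: signal arises when living cells convert a prosubstrate for NanoLuc in the medium, so luminescence tracks viable cell number. Compound (23 nL, DMSO) added 5 h post-seeding; kinetic reads at 0–40 h, 37 C.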

Assay [7] is described as follows: A CellTox Green Cytotoxicity Assay to monitor cytotoxicity in HEK293 cells - 16 hour (AID 1224888). Note: nearly all actives have a fitted effect of over 35% in size. Note: potency is the fitted concentration of half-maximal effect. Summed up:
(§4)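 Cells (HEK293, 600/well) and dye reagent are dispensed together. After 5 h at 37 C, 23 nL compound is pinned in. Plates stay at 37 C for 40 h with fluorescence read at 0h, 8h, 16h, 24h, 32h and 40h.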

Assay [8] in a line: qHTS RealTime-Glo MT Cell Viability Assay in HepG2 cells - 0 hour (AID 1224889). Note: % is set by controls: 0 for no effect and ±100 for the full control effect; nearly all actives have a fitted effect of over 50% in size. Summed up: as §2
A short description of assay [9]: A CellTox Green Cytotoxicity Assay to monitor cytotoxicity in HepG2 cells - 8 hour (AID 1224890). Note: nearly all actives have a fitted effect of over 45% in size. Note: potency is the fitted concentration of half-maximal effect. Summed up: as §1
Assay [10] can be described thus: qHTS assay to identify small molecule antagonists of the estrogen receptor alpha (ER-alpha) signaling pathway using the BG1 cell line in the presence of 0.1 nM 17-beta-estradiol - cell viability counter screen (AID 1259241). Note: % is set by controls: 0 for no effect and ±100 for the full control effect; nearly all actives have a fitted effect of over 40% in size. The essentials:
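The cell line endogenously expresses full-length ER-alpha and carries four EREs driving luciferase. Cells are cultured 5 days hormone-free, treated 22 hr with compounds and 0.1 nM estradiol, then viability is read by fluorescence.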

Assay [11] is described as follows: qHTS assay to identify small molecule antagonists of the androgen receptor (AR) signaling pathway using the MDA cell line in the presence of 0.5 nM R1881 - cell viability counter screen (AID 1259242). Note: nearly all actives have a fitted effect of over 45% in size. Note: potency is the fitted concentration of half-maximal effect. The essentials:
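Steps: plate MDA-kb2 cells, rest 5 hr at 37C without CO2; pin in compounds in DMSO; add R1881 to 0.5 nM final; incubate 16 hr; add CellTiter-Fluor, 30 min; read fluorescence.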

The nature of assay [12]: qHTS assay to identify small molecule HDAC inhibitors - cell viability counter screen (AID 1259365). Note: series mostly up to about 92 µM; % is set by controls: 0 for no effect and ±100 for the full control effect; nearly all actives have a fitted effect of over 50% in size. Summed up: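 Viability readout: CellTiter-Glo luminescence. Wild-type HCT-116 cells, 2hr compound treatment following overnight attachment at 37 C.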
Assay [13] in a line: qHTS assay to identify small molecule antagonists of the sonic hedgehog signaling (Shh) pathway (AID 1259369; calls by dose curve; note: nearly all actives have a fitted effect of over 45% in size; note: potency is the fitted concentration of half-maximal effect). The essentials:
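Cells are plated and held 4hr at 37 C, compounds (DMSO) are pinned in, conditioned medium is added to stimulate the pathway, and after 24hr luciferase reagent is added for 30min before luminescence is read.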

The nature of assay [14]: qHTS assay to identify small molecule agonists or antagonists of the thyroid stimulating hormone receptor (TSHR) signaling pathway - wild type cell line counter screen (AID 1259384; calls by dose curve; note: % is set by controls: 0 for no effect and ±100 for the full control effect). The essentials:
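Wild-type Hek293 cells, 800/well, 18 h at 37C, then compound with Ro20-1724 for 30 min RT. cAMP by HTRF (cAMP-d2/anti-cAMP cryptate), 1 h RT, fluorescence read. 15 concentrations, triplicates.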

The nature of assay [15]: qHTS assay to identify small molecule agonists of the TGF-beta/Smad signaling pathway (AID 1346859; active = well fitted activation curve with a large enough effect in the signal ratio in the repeat runs, not every such curve was filed as active; the % refers to the signal ratio; note: series mostly up to about 77 µM; % is set by controls: 0 for no effect and ±100 for the full control effect). Summed up:
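Smad-responsive beta-lactamase reporter cells (HEK 293T) received compounds from DMSO stocks after overnight attachment, were incubated 5 hr, then treated 2 hr with FRET substrate before dual-emission fluorescence measurement (405 nm excitation).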

Assay [16] deals with Cytochrome P450 2C19 (Homo sapiens) (UniProt P33261). The assay is described as follows: Cytochrome P450 Family 2 Subfamily C Member 19 (CYP2C19) small molecule antagonists: luciferase reporter qHTS assay (AID 1671197). Note: potency is the fitted concentration of half-maximal effect; nearly all actives have a fitted effect of over 65% in size. Summed up:
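Luminescent readout of CYP2C19 activity: luciferin product detected 20 min after adding detection reagent. Before that, compound and enzyme-substrate mix preincubated 10 min at room temperature; NADPH-regenerating system started a 1 h, 37C reaction. Ketoconazole as positive control.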

For assay [17], the target named is Cytochrome P450 1A2 (Homo sapiens) (UniProt P05177). The assay can be described thus: Cytochrome P450 Family 1 Subfamily A Member 2 (CYP1A2) small molecule antagonists: luciferase reporter qHTS assay (AID 1671199). Note: nearly all actives have a fitted effect of over 50% in size. Note: potency is the fitted concentration of half-maximal effect. The essentials:
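Compounds were incubated with CYP1A2 and a luminogenic proluciferin substrate for 10 min at room temperature before the reaction was started with NADPH regeneration solution. After 1 h, detection reagent was added and light output, proportional to CYP activity, was recorded.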

Assay [18] concerns the target Voltage-gated inwardly rectifying potassium channel KCNH2 (Homo sapiens) (UniProt Q12809). The assay can be described thus: Human Ether-a-go-go-Related Gene (hERG) channel small molecule antagonists: fluorescence cell-based qHTS assay (AID 1671200). Note: nearly all actives have a fitted effect of over 50% in size. Note: potency is the fitted concentration of half-maximal effect. Summed up:
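Quantitative HTS in hERG-U2OS cells: thallium entry through the channel reports activity, read as continuous 480/540 nm fluorescence over 2 min after stimulus addition.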

Assay [19] can be described thus: A CellTox Green Cytotoxicity Assay to monitor cytotoxicity in HEK293 cells - 0 hour (AID 1224869). Summed up:
as §4

The nature of assay [20]: qHTS RealTime-Glo MT Cell Viability Assay in HEK293 cells - 40 hour (AID 1224874). Note: nearly all actives have a fitted effect of over 50% in size. Note: potency is the fitted concentration of half-maximal effect. To be noted: RealTime-Glo luminescence; max response: hits give low values. The essentials: as §3

Sequence of Voltage-gated inwardly rectifying potassium channel KCNH2 (Homo sapiens) (Q12809 whole entry, looked up): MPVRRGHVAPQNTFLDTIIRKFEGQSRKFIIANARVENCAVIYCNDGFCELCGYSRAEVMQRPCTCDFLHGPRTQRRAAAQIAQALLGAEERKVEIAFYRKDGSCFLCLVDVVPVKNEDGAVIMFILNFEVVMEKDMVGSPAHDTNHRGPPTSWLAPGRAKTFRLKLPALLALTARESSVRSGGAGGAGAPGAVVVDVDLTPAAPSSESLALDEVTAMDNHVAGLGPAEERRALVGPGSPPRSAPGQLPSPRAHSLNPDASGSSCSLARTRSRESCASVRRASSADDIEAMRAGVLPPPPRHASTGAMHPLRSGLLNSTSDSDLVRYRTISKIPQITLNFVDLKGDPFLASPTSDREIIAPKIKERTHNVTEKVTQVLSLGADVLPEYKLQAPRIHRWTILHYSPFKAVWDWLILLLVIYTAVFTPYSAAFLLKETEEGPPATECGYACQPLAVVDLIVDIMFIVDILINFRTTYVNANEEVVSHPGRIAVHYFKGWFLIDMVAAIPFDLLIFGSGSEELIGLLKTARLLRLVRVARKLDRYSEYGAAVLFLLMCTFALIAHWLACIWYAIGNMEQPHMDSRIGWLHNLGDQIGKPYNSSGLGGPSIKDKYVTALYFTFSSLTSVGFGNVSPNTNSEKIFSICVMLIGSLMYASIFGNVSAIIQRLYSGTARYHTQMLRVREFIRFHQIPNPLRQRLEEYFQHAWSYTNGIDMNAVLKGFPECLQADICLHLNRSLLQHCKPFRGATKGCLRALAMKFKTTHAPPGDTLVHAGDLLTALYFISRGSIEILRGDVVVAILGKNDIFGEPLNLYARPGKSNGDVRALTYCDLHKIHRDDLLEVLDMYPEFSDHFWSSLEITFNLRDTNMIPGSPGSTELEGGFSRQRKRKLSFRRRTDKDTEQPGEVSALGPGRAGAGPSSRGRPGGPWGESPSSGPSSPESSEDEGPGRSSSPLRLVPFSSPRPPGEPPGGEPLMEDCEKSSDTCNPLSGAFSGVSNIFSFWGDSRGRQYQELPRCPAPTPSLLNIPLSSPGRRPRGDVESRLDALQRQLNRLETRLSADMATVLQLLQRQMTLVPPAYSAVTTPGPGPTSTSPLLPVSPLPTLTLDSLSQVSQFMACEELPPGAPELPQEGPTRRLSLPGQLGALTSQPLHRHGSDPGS
Sequence of Cytochrome P450 1A2 (Homo sapiens) (P05177 whole entry, looked up): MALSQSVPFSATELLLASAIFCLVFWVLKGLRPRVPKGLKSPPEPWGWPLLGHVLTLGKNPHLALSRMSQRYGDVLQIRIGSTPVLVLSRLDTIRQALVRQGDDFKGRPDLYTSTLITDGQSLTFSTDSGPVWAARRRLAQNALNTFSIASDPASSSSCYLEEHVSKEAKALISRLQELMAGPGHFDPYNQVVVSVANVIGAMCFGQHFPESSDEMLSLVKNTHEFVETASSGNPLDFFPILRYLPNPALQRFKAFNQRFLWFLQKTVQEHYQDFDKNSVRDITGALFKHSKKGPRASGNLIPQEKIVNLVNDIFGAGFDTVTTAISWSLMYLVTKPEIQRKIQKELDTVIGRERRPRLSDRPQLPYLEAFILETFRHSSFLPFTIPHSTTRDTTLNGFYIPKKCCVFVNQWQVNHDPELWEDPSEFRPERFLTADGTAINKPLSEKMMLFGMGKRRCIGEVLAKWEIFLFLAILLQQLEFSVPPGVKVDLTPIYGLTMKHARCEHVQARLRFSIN
Sequence of Nuclear receptor subfamily 1 group I member 3 (Homo sapiens) (Q14994 whole entry, looked up): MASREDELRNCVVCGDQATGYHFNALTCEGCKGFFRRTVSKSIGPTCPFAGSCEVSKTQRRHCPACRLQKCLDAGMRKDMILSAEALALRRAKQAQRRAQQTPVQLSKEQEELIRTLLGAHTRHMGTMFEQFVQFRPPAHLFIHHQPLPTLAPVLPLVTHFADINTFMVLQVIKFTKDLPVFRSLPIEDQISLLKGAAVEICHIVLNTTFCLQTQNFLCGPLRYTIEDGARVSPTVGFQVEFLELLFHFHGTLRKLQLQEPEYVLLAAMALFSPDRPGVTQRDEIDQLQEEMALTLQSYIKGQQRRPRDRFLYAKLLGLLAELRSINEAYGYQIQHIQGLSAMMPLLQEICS
Sequence of Cytochrome P450 2C19 (Homo sapiens) (P33261 whole entry, looked up): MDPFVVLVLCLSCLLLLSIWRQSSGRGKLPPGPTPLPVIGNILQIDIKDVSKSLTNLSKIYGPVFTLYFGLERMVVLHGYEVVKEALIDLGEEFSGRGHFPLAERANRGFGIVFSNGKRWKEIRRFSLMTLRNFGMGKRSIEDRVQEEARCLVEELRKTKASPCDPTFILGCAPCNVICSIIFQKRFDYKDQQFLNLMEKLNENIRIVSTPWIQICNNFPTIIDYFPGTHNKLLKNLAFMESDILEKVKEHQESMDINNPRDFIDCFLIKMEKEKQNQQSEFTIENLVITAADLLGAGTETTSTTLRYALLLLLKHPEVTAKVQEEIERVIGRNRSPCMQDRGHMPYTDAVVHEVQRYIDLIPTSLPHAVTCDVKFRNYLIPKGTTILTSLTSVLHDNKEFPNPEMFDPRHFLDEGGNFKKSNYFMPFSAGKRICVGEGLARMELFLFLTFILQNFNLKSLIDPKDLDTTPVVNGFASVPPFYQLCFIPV

`CNC(=O)Oc1cc(C)c(SC)c(C)c1`: the Potency result in assay [1], in assay [2], in [3], in assay [4], in assay [5] and in [8] was “inactive” in each case. Moreover, the Potency entry in assay [9], in [10], in assay [11] and in assay [18] was “inactive” each time. The outcome in [6], in assay [12], in assay [14] and in assay [15] was inactive. Also, the Potency is 21.9 µM (active) in assay [7], 8.63 µM (active) in [13], 56.4 µM (active) in assay [16] and 6.33 µM (active) in [17].
`CCC(C)=O`: in [1], the Potency entry is “inactive”.
With `CCCCC(CC)COC(=O)c1ccc(C(=O)OCC(CC)CCCC)cc1` (configuration not stated), the Potency result in [1] was “inactive”.
On the same count and under the same terms, with `CCCCC(CC)COC(=O)CCCCC(=O)OCC(CC)CCCC` (configuration not stated) the entry was “inactive”.
Regarding `Cc1ccc2nc3sc(=O)sc3nc2c1`, the activity, negative = inhibition in assay [2] was 67.8% [at 19 µM]. Besides, the cytotoxicity in assay [19] is -0.433% [at 15.8 µM]. Besides, the results for the activity change, negative = cytotoxic in assay [3] and in assay [5] were -11.2% [at 15.8 µM] and -8.61% [at 15.8 µM], respectively. Moreover, the max response in [20] was 3.19%. Moreover, the cytotoxicity increase in assay [4] is -9.02% [at 15.8 µM]; in [9], -5.93% [at 15.8 µM]. Also, the activity change, negative = cytotoxicity in [6] is -3.58% [at 15.8 µM]; in assay [8], 15.7% [at 15.8 µM]; in assay [10] it was 1.06% [at 19 µM]; in assay [12], 4.09% [at 19 µM]. In assay [7], the activity change is -2.03% [at 15.8 µM, hits give high values]. Further, in assay [11], the viability change, negative = cytotoxic is -14.8% [at 19 µM]. In addition, the activity change, negative = inhibition in assay [13] was -28.1% [at 19 µM]; in assay [18], 2.68% [at 15.8 µM]. Further, in assay [14], the cAMP activity change was 3.67% [at 18.9 µM]. Also, in assay [15], the activation is -3.69% [at 15.8 µM]. For the same molecule, the Potency in [16] was 16.9 µM (active); in assay [17], 13.5 µM (active).
For the molecule `CO/C=C(/C(=O)OC)c1ccccc1Oc1cc(Oc2ccccc2C#N)ncn1`, the Potency result in [2], in [19], in assay [3], in assay [4], in [7] and in assay [9] was “inactive” throughout. Also, the Potency entry in [18] was “inactive”. Moreover, the Potency was 33.8 µM (active) in assay [20]; 24.3 µM (active) in assay [11]; 0.327 µM (active) in assay [13]; 2.39 µM (active) in assay [16]; 41.4 µM (active) in assay [17]. The result in assay [12] and in assay [14] was inactive.
Take `O=C1OC(=O)c2c(Cl)c(Cl)c(Cl)c(Cl)c21`: the Potency result in [1] and in assay [2] was “inactive” each time.
Consider `N#Cc1cc([N+](=O)[O-])ccc1N`, for which the Potency entry in assay [2], in [19], in assay [3], in assay [4], in [5] and in assay [7] was “inactive” throughout. For the same molecule, the Potency result in [8], in assay [9], in [10], in assay [11] and in [18] was “inactive” throughout. The max response in assay [20] was -6.49%. Further, the molecule was classed as inactive in [6], in assay [12], in [14] and in assay [15]. Besides, the Potency in [17] was 35.6 µM (active).
Consider `O=S(=O)(C(Cl)(Cl)Cl)C(Cl)(Cl)Cl`, for which the Potency in assay [2] is 24.3 µM (active); in [3] it was 34.7 µM (active); in [20] it was 8.71 µM (active); in assay [4] it was 38.9 µM (active); in assay [5], 34.7 µM (active); in [7], 24.5 µM (active). Also, the Potency is 34.7 µM (active) in [9]; 54.5 µM (active) in assay [11]; 2.17 µM (active) in assay [13]; 25.2 µM (active) in assay [16]; 22.4 µM (active) in assay [17]; 24.5 µM (active) in [18]. Moreover, the Potency result in [19] and in assay [10] was “inactive” each time. In addition, the result in [6], in [14] and in assay [15] was inactive.
Take `Cc1cc(C)c(C(=O)P(=O)(c2ccccc2)c2ccccc2)c(C)c1`: the Potency entry in [2], in [19], in [3], in [5], in assay [7] and in assay [9] was “inactive” in each case. Also, the Potency entry in assay [10], in assay [11] and in [17] was “inactive” in each case. Also, the Potency in assay [20] is 38.9 µM (active); in assay [13] it was 4.33 µM (active); in assay [16], 6.33 µM (active); in assay [18] it was 19.5 µM (active). Also, the molecule was classed as inactive in [12], in assay [14] and in assay [15].
Take `O=C(c1ccc(Cl)cc1)c1ccc(Cl)cc1`: the Potency result in assay [1] was “inactive”.
On the same count and under the same terms, with `Cc1c(N)cccc1[N+](=O)[O-]` the entry was “inactive”.
Regarding `O=C1C(I)=CC(=C(c2cc(I)c(O)c(I)c2)c2ccccc2C(=O)O)C=C1I`, the Potency result in [1], in [2], in [19], in [3], in assay [4] and in [5] was “inactive” in each case. Moreover, the Potency entry in assay [7], in assay [8], in assay [9], in assay [10], in assay [11] and in [17] was “inactive” each time. For the same molecule, the Potency result in assay [18] was “inactive”. Also, the max response in [20] is -8.4%. Besides, the result in [6], in assay [12], in [14] and in assay [15] was inactive. Moreover, the Potency in [16] is 13.8 µM (active).
